The full ranking holds about 39,000 sequences; the median of “fluorescence intensity (a.u.)” is about 4,300, and the highest 2% start at about 39,000. The full list was thinned out, with the highest values kept by preference.
The sequences below were run against T1, OsSMF1 (Oryza sativa, UniProt Q6ZLB0 1-436) (assay: protein-binding microarray (RPBM); PBS, 2% BSA, 51.3 ng/ul salmon testes DNA, 50 uM zinc acetate, 200 nM TF, 25 C, 1 h; high values mean tight binding). Settings: protein: recombinant; tags: N-terminal polyhistidine and DsRed monomer fusion (pET32a); chain copies: 2; label: CyDye5-dUTP incorporated in the synthesized complementary strand; 3' TTTTT single-stranded linker to array surface; dsDNA, one strand shown.
T1 sequence: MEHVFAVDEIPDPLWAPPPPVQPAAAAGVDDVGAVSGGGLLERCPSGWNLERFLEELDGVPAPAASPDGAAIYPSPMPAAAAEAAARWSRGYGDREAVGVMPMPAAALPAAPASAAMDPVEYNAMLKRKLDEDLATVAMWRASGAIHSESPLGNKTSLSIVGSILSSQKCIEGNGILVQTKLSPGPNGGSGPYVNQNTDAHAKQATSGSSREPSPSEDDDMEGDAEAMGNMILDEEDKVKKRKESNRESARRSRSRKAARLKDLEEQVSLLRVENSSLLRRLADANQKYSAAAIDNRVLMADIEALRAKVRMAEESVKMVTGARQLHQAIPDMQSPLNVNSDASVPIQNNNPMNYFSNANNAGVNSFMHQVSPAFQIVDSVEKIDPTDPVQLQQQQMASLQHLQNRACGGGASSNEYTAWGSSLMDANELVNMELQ
Method in brief: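 Ni–NTA purification followed expression in E. coli BL21-CodonPlus of transcription factors fused N-terminally to a polyhistidine tag and DsRed. At 200 nM in PBS with 2% BSA, salmon testes DNA and 50 µM zinc acetate, the protein was incubated for 1 h at 25 °C with a custom Agilent array that had been primer-extended with Cy5-dUTP and blocked with 2% BSA. After washing, the array was read on an Axon 4000B scanner. The binding signal is per-feature fluorescence intensity in arbitrary units.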
“CCACTGGCGACCGCCACGTCGACCTGGCGTGGGACCTCATCGGAGTCACCTAGTGCAG” was tested, and the binding signal was 8920 fluorescence intensity (a.u.).
For “CTACATCAGCTATATCTATTGTTGCTCTTACACTAAATTACGGAGTCACCTAGTGCAG”, the binding signal was 23700 fluorescence intensity (a.u.).
With “GAGTTGTGCAGCCAAGTCAGCTGCACATGGGGAACAAGCGCGGAGTCACCTAGTGCAG” the binding signal was 6520 fluorescence intensity (a.u.).
In the case of “ACATCCTATCCCGTGCATTGAATCAGCATTGTACAGCAAACGGAGTCACCTAGTGCAG”, the binding signal is reported as 3370 fluorescence intensity (a.u.).
With “TGTTTGTCGTGACTTAGCTTAGTTGTTGCTGTTGTTGAGCCGGAGTCACCTAGTGCAG” the binding signal was 3400 fluorescence intensity (a.u.).
In the case of “AAGGTGATAGGGTCTCAAGTACGTCATTATGAATGTAAATCGGAGTCACCTAGTGCAG”, the binding signal is reported as 3910 fluorescence intensity (a.u.).
In the case of “ACTATCAAGTTCGGATTAACCGAACCAATACAACCACTCACGGAGTCACCTAGTGCAG”, the binding signal is reported as 21900 fluorescence intensity (a.u.).
With “CCCTGCGCTGCCACGCGGCCGGCATCCGCCAAAGCAACAGCGGAGTCACCTAGTGCAG” the binding signal was 4880 fluorescence intensity (a.u.).
With “TGCTATGCATACGACTCAGCTGTCCGACTCATGTATGAATCGGAGTCACCTAGTGCAG” the binding signal was 3720 fluorescence intensity (a.u.).
In the case of “TTTTGGTCATTTTACCATATGACTTTGTTTTGGTAATTTGCGGAGTCACCTAGTGCAG”, the binding signal is reported as 3210 fluorescence intensity (a.u.).
For “ATCTCCATCTGGCGAGCAGAGGCCGGGGAGGGAGGGGCGCCGGAGTCACCTAGTGCAG”, the binding signal was 3870 fluorescence intensity (a.u.).
“GTGTTTTGACGCATGCATGCCGTTGGTCATCAGTTAATCACGGAGTCACCTAGTGCAG” was tested, and the binding signal was 3480 fluorescence intensity (a.u.).
“AGTGCTTTATTTTGCTGATTCATTGTTAAAATTGCCTCTACGGAGTCACCTAGTGCAG” was tested, and the binding signal was 5500 fluorescence intensity (a.u.).
For “AGATGGCGGCGGCGGCGCAGATCCGGCCTCCACGCGCGCACGGAGTCACCTAGTGCAG”, the binding signal was 3940 fluorescence intensity (a.u.).
In the case of “CGGCGGCTTCTTGTTGGTGACGCCGCACGGCATGGTTGATCGGAGTCACCTAGTGCAG”, the binding signal is reported as 5370 fluorescence intensity (a.u.).
“TACTAGTGTGGACATGTTCCCCTTTTCAGGAAGATGGCAGCGGAGTCACCTAGTGCAG” was tested, and the binding signal was 40300 fluorescence intensity (a.u.).
“TGCTGATGTTGCTGCTAAAATTGCACCATTGTTGTGTAACCGGAGTCACCTAGTGCAG” was tested, and the binding signal was 40700 fluorescence intensity (a.u.).
In the case of “CATCCCTGGTGCTCTTGGTCTCTTGGCAGCTGTGGAAGGACGGAGTCACCTAGTGCAG”, the binding signal is reported as 43000 fluorescence intensity (a.u.).
In the case of “TTATTTCTACTGCCACGTAGGTGCCACGTCAACGCCACGTCGGAGTCACCTAGTGCAG”, the binding signal is reported as 37400 fluorescence intensity (a.u.).
In the case of “GATGGTAGGTATGCATATGACGCATATCCTACCTGACGGACGGAGTCACCTAGTGCAG”, the binding signal is reported as 3450 fluorescence intensity (a.u.).
“ACCTGTGGACTTGCACGGTAACGTAGCACAATCTTCAAAGCGGAGTCACCTAGTGCAG” was tested, and the binding signal was 3810 fluorescence intensity (a.u.).
“TTCCTGACTTCCTCCTCCCTTTCTTCTCTCGCCGCCGAGACGGAGTCACCTAGTGCAG” was tested, and the binding signal was 41400 fluorescence intensity (a.u.).
“AGAAAGCAACATGCTGTCCCGGTGGCACATCCGATTAGTACGGAGTCACCTAGTGCAG” was tested, and the binding signal was 3680 fluorescence intensity (a.u.).
For “ATAAAGAAGGGAGGCAGCGGGCGAGCTGTAAAGGAGTACACGGAGTCACCTAGTGCAG”, the binding signal was 32300 fluorescence intensity (a.u.).
With “AGCTGGTGATGAGCAGCGTCACCAATTCTTCCTGGACGCCCGGAGTCACCTAGTGCAG” the binding signal was 4190 fluorescence intensity (a.u.).
“TAAATTTCAAATTCGTGCCACATAGGTCCTTTTCCTCACACGGAGTCACCTAGTGCAG” was tested, and the binding signal was 4670 fluorescence intensity (a.u.).
With “GGGAAGAGAGAAGAGACGAAACAGGGAGGAGGGGATTGGGCGGAGTCACCTAGTGCAG” the binding signal was 3320 fluorescence intensity (a.u.).
“ATGACGTGACATTGACGTGGCGCTTACGTGGCAATTCGACCGGAGTCACCTAGTGCAG” was tested, and the binding signal was 25600 fluorescence intensity (a.u.).
With “CTTATCAAGACTCGTGGCGTGGAAAGCTTTACAGGTGAGGCGGAGTCACCTAGTGCAG” the binding signal was 4710 fluorescence intensity (a.u.).
In the case of “ATGTCGAAAGGCCTATATGGGCCAGATGATGTGTCCAGGGCGGAGTCACCTAGTGCAG”, the binding signal is reported as 34600 fluorescence intensity (a.u.).
With “CCCGCGGATCGATCGATCGCCGCCGCGCGCCTGGACGAGCCGGAGTCACCTAGTGCAG” the binding signal was 3300 fluorescence intensity (a.u.).
For “CGCGCGTGCGGTTCTTGTGTCCGAGGGTGGTGGTGTGTGGCGGAGTCACCTAGTGCAG”, the binding signal was 3360 fluorescence intensity (a.u.).
With “GTAAGAATTGGCTGTTAGATTGGCTATAAATGAATTGGAGCGGAGTCACCTAGTGCAG” the binding signal was 50800 fluorescence intensity (a.u.).
For “GACAAGCTCGGCACCAATCTCCACAGGAGCCGCATCAGGTCGGAGTCACCTAGTGCAG”, the binding signal was 3420 fluorescence intensity (a.u.).
In the case of “GGGGACATTACTCCGTGGTTTACATGTCATCCAAATAGTTCGGAGTCACCTAGTGCAG”, the binding signal is reported as 5320 fluorescence intensity (a.u.).
In the case of “GCGCGCCACGCCACGCCACGCGCCCACGCCTCGCCTCGCCCGGAGTCACCTAGTGCAG”, the binding signal is reported as 10000 fluorescence intensity (a.u.).
“CTTTTCACGGATCCTAATTTTGACAGGCAAAGAAAGAAAGCGGAGTCACCTAGTGCAG” was tested, and the binding signal was 41700 fluorescence intensity (a.u.).
In the case of “GCACCAGCCAGTCAGCCCACCATTTCAAACGCCACACTCACGGAGTCACCTAGTGCAG”, the binding signal is reported as 60800 fluorescence intensity (a.u.).
For “AGAAGAGGGAGACAGAGGATAGAGAGAAGAGGGCACTTCACGGAGTCACCTAGTGCAG”, the binding signal was 11900 fluorescence intensity (a.u.).
“TTGGATGTTTGCCGTGGACAAGTGCTAACTGTCAAAACCCCGGAGTCACCTAGTGCAG” was tested, and the binding signal was 34900 fluorescence intensity (a.u.).
In the case of “AATCATCCGCCCCAGGCCCCAGCCACGTCGTCCAGATCGCCGGAGTCACCTAGTGCAG”, the binding signal is reported as 6410 fluorescence intensity (a.u.).
For “CTCCCTTCCCTTCCCTTCCTCTCGCCGAACCAACGCGGAACGGAGTCACCTAGTGCAG”, the binding signal was 3360 fluorescence intensity (a.u.).
